Here are results for 30 compounds from ChEMBL document CHEMBL3988442, “University of Dundee, Small-Polar-MMV Screening Library” (2021).

Molecules are shown by their SMILES. Some results are limits rather than exact numbers.

The target of this assay is T1, Methionyl-tRNA synthetase, putative (Leishmania donovani (strain BPK282A1)) (UniProt E9BF75).
T1 sequence (whole entry): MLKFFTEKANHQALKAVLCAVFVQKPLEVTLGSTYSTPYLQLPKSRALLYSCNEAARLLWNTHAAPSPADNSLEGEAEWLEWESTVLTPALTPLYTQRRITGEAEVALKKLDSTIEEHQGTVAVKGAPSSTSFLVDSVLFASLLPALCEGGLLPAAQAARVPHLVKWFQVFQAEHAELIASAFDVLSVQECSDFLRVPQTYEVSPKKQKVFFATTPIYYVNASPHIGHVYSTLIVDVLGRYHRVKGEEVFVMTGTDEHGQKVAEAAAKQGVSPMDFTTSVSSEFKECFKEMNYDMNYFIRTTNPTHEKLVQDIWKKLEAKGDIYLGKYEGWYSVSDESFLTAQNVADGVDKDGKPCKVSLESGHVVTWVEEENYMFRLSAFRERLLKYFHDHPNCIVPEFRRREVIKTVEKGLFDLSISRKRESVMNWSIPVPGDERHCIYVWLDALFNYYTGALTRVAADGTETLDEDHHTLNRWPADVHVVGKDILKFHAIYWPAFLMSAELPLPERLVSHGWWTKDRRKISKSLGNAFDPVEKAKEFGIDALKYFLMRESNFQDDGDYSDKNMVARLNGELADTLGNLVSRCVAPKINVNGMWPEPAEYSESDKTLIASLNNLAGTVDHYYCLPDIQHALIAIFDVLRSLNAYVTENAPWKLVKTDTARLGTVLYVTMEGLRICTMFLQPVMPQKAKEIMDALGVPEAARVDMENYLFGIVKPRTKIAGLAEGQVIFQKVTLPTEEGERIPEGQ
The assay can be described thus: Leishmania donovani Methionine tRNA synthetase (LdMetRS):v7. Dose response assay. The class given is functional. Also noted: conc 80 nM, time 150 minutes.

In the case of `OB1OCc2cc(Cl)ncc21`, the PXC50 reads like this: (MAX_EFFECT 7.762557078) below 4; (MAX_EFFECT 14.1509434) below 4.

Consider `CCc1cc2c(NC(CC(C)C)C(=O)O)nc(C)nc2s1` (stereo not given), for which the PXC50 was below 4 (MAX_EFFECT 8.0) and below 4 (MAX_EFFECT 13.22751323).

As for `CC(O)CNc1nc(CN2CCCCC2)nc2sc3c(c12)CCCC3` (stereo not given), the PXC50 runs as follows: (MAX_EFFECT 8.108108108) below 4; (MAX_EFFECT 9.547738693) below 4.

For the compound `Cc1sc2nc(-c3cccnc3)nc(NCCOCCO)c2c1C`, the PXC50 (MAX_EFFECT 9.042553191) was below 4 and the PXC50 (MAX_EFFECT 9.844559585) was below 4.

`Cc1nc(N2CCCCCC2)c2ccsc2n1`: the PXC50 is, setting by setting: (MAX_EFFECT 9.6) below 4; (MAX_EFFECT 10.05291005) below 4.

Consider `CN1CCN(c2ccc3ccc(C(=O)N4CCCO4)cn23)CC1`, for which the PXC50 is, setting by setting: (MAX_EFFECT 9.85915493) below 4; (MAX_EFFECT 16.48148148) below 4.

Compound `CN1CCN(c2ccc3ccc(C(=O)N4CCCCO4)cn23)CC1` showed a PXC50 (MAX_EFFECT 12.20657277) below 4 and a PXC50 (MAX_EFFECT 19.44444444) below 4.

As to `COCCN(Cc1sccc1C)c1nc(C)nc2sccc12`, the PXC50 reads like this: (MAX_EFFECT 12.79373368) below 4; (MAX_EFFECT 17.23237598) below 4.

Regarding `Cc1nc(N(Cc2ccncc2)CC2CCCO2)c2ccsc2n1` (stereo not given), the PXC50 (MAX_EFFECT 13.31592689) is below 4 and the PXC50 (MAX_EFFECT 17.75456919) is below 4.

Turning to `O=C(CO)N1CCC(F)(F)C2(CCN(c3ccccc3)C2)C1` (stereo not given), the PXC50 was below 4 (MAX_EFFECT 15.37037037) and below 4 (MAX_EFFECT 18.30985915).

For the compound `CNc1ccc2ncc(-c3ccc4onc(N)c4c3)n2n1`, the PXC50 was below 4 (MAX_EFFECT 16.28498728) and below 4 (MAX_EFFECT 18.85964912).

Take `Cc1nc(N(C)Cc2cccnc2)c2c(C)c(C)sc2n1`: the PXC50 is, setting by setting: (MAX_EFFECT 19.78609626) below 4; (MAX_EFFECT 20.76502732) below 4.

`Cc1nc(NCc2cccnc2)c2c3c(sc2n1)CC(C)CC3` (stereo not given): the PXC50 by setting is: (MAX_EFFECT 20.10178117) below 4; (MAX_EFFECT 27.4559194) below 4.

The compound `C[C@@H](Oc1cc(-n2cnc3cc(N)ccc32)sc1C(N)=O)c1ccccc1Cl` had a PXC50 (MAX_EFFECT 24.18604651) below 4 and a PXC50 (MAX_EFFECT 25.87412587) below 4.

Take `CCN(CCO)c1nc(-c2ccsc2)nc2sc3c(c12)CCCC3`: the PXC50 (MAX_EFFECT 43.2) is below 4 and the PXC50 (MAX_EFFECT 48.67724868) is below 4.

Regarding `COCCNc1nc(CN2CCOCC2)nc2sc3c(c12)CCCC3`, the PXC50 by setting is: (MAX_EFFECT -0.877192982) below 4; (MAX_EFFECT -1.5625) below 4.

Consider `CC(C)(CN)COc1cccc(F)c1Oc1ccc(Cl)cc1`, for which the PXC50 is below 4 (MAX_EFFECT 16.84434968) and below 4 (MAX_EFFECT 20.08281573).

Regarding `CCc1nc(NCc2ccccn2)c2cc(CC)sc2n1`, the PXC50 (MAX_EFFECT 4.176904177) was below 4 and the PXC50 (MAX_EFFECT 4.522613065) is below 4.

In the case of `Nc1noc2ccc(-c3cnc4ccc(NC5CCOCC5)nn34)cc12`, the PXC50 is below 4 (MAX_EFFECT 17.30279898) and below 4 (MAX_EFFECT 20.1754386).

Turning to `CC(C)C[C@H](N)COc1ccccc1N1CCCC1=O`, the PXC50 reads like this: (MAX_EFFECT 8.074534161) below 4; (MAX_EFFECT 13.85927505) below 4.

On to `CN(C)C(=O)CNC(=O)c1ccc2ccc(N(C)CC3CC3)n2c1`, for which the PXC50 is, setting by setting: (MAX_EFFECT 21.76870748) below 4; (MAX_EFFECT 29.90654206) below 4.

Regarding `Cc1nccn1CCCn1cncc1-c1ccc2c(c1)CCCN2C`, the PXC50 by setting is: (MAX_EFFECT 9.523809524) below 4; (MAX_EFFECT 19.43925234) below 4.

In the case of `CCC(CO)Nc1nc(CSc2ccccc2)nc2sc(C)c(C)c12` (stereo not given), the PXC50 is below 4 (MAX_EFFECT 23.49726776) and below 4 (MAX_EFFECT 24.06417112).

The compound `Cc1nnc(NCC2(c3ccccc3)CCC2)c(C#N)c1C` yielded a PXC50 (MAX_EFFECT 19.71830986) below 4 and a PXC50 (MAX_EFFECT 20.92592593) below 4.

Take `Cc1sc2nc(C(F)(F)F)nc(N3CCN(S(C)(=O)=O)CC3)c2c1C`: the PXC50 is below 4 (MAX_EFFECT 4.699738903) and below 4 (MAX_EFFECT -2.872062663).

Consider `CCc1nc(NC(C(=O)O)C(C)C)c2cc(CC)sc2n1` (stereo not given), for which the PXC50 is below 4 (MAX_EFFECT 9.289617486) and below 4 (MAX_EFFECT 12.29946524).

Turning to `CCc1nc(N2CCCC(C)C2)c2c3c(sc2n1)CCC3` (stereo not given), the PXC50 (BOTTOM 6.332749468, HILLSLOPE 1.241583482, MAX_EFFECT 50.25125628, TOP 77.91036355) worked out at 4.17 and the PXC50 (MAX_EFFECT 49.87714988) was below 4.

Consider `Cc1nc(N(C)CC(=O)N(C)C)c2c(-c3ccccc3)csc2n1`, for which the PXC50 by setting is: (MAX_EFFECT 5.289672544) below 4; (MAX_EFFECT 6.361323155) below 4.

For the compound `Cc1ccc(N2CCCC(N(C)c3ncnc4c3CCC4)C2)nn1` (stereo not given), the PXC50 (MAX_EFFECT 10.79812207) was below 4 and the PXC50 (MAX_EFFECT 20.18518519) was below 4.

Consider `CCc1nc(NCCCN(C)C)c2cc(CC)sc2n1`, for which the PXC50 runs as follows: (MAX_EFFECT 9.547738693) below 4; (MAX_EFFECT 12.53071253) below 4.
